This is an account of results in publication PMC4336329 (PLoS ONE, 2015).

Each structure is given as a SMILES string. In all, about 310,000 compounds went through this assay and about 14,000 (4.5%) showed an effect of 50% or more. The effect is printed as a negative number. Shown is part of a subset that was picked to be rich in strong results.
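Note: peak tail current of the secondary pulse compared with the same well before compound.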

The assay deals with human ether-à-go-go-related gene (hERG) potassium channel (human, UniProt Q12809). Nature of the assay: primary screen, population patch clamp on CHO cells stably expressing hERG; higher = less effect of the substance. The protocol: Briefly, Chinese hamster ovary (CHO) cells stably expressing the hERG channel were dislodged from tissue culture flasks and dispensed into PPC plates. […] During the recording, background leak currents were estimated by a 100 ms step to -80 mV from an initial holding potential of -70 mV and subtracted from the subsequent current measurement. The campaign was conducted in two phases using slight differences in recording protocol. In the first phase, the initial voltage pulse used a 100 ms step to -30 mV from a holding potential of -70 mV, a 2 s conditioning step to +25 mV, and a 2 s test step to -30 mV. During the second phase of the screen, the potential during the conditioning step was raised to +45 mV. In both phases of the campaign, a secondary voltage pulse was applied using the same parameters as the second phase initial pulse. The initial and secondary pulses were applied in the absence of compound, and upon application of 1 μM and 10 μM test concentrations. […]
human ether-à-go-go-related gene (hERG) potassium channel, sequence (Q12809 whole entry, looked up): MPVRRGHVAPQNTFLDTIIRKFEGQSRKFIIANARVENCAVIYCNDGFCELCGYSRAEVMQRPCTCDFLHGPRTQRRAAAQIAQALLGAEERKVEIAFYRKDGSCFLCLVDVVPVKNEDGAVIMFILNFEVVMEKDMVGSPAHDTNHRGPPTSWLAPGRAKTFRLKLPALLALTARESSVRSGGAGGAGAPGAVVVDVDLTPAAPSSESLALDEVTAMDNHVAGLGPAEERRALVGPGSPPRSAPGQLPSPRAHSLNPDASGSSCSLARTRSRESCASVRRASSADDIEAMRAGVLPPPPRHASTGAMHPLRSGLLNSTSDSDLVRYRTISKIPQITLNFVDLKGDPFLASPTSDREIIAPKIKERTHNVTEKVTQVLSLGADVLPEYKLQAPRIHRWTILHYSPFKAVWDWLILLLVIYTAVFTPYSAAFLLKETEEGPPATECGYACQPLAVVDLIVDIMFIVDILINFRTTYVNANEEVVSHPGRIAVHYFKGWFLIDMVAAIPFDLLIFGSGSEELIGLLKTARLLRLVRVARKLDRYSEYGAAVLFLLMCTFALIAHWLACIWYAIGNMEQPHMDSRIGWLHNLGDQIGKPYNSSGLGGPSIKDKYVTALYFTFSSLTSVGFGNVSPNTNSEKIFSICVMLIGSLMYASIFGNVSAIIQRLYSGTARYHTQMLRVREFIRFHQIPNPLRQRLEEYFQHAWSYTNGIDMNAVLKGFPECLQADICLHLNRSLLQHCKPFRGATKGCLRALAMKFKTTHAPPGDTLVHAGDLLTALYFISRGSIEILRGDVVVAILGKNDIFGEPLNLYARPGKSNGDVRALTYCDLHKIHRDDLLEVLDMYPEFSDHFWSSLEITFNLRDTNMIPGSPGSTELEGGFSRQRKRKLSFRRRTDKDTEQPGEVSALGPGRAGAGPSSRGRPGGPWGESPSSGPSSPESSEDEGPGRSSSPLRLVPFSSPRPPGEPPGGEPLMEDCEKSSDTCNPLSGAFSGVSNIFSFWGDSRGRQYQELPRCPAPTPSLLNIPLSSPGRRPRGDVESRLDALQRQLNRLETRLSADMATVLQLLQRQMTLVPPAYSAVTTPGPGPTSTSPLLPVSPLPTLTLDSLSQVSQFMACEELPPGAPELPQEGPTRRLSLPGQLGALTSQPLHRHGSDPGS
For `O=C1CCC(C(=O)N(Cc2ccco2)C2(C(=O)NC3CCCC3)CCCCC2)N1` (stereo not shown), the “hERG current change (%, negative = inhibition) at 10uM” value is given as 13.4%. As to `Cn1c(=O)cc(OCC(=O)NCCCN2CCN(c3cccc(Cl)c3)CC2)c2ccccc21`, the “hERG current change (%, negative = inhibition) at 10uM” value is -50.8%. The value for `CCN1CCN(C(=O)C2CCN(c3nnc(-n4c(C)ccc4C)s3)CC2)CC1` was -13%; that for `CCOC(=O)C1(Cc2cccc(OC)c2)CCN(Cc2cnc(SC)nc2)CC1` was -27%; that for `Cc1ccc(C(=O)Nc2cccc(C(F)(F)F)c2)cc1Nc1cnccn1` was -38.4%. Regarding `N#Cc1c(N)n(-c2cccc(C(=O)O)c2)c2nc3ccccc3nc12`, the “hERG current change (%, negative = inhibition) at 10uM” value is recorded as 14.6%. In the case of `O=C1CCCC(=O)C1=C1SCCCS1` it was -5.96%; in that of `O=C(CNC(=O)c1ccccc1F)N/N=C/c1cc(Br)ccc1OCc1ccccc1`, -3.96%; in that of `COc1ccc(-n2c(Cc3cccc([N+](=O)[O-])c3)nc3ccccc3c2=O)cc1`, -69.4%. Turning to `C/C(CC(=O)NCc1ccco1)=N\NC(=O)c1ccc(Cl)cc1Cl`, the “hERG current change (%, negative = inhibition) at 10uM” value stood at 8.44%. In the case of `O=C(O)c1nn(-c2cccc(Cl)c2)c(=O)cc1O` it was 4.44%; in that of `COc1ccccc1/C=C/CN1CCCC(CO)(Cc2cccc(Cl)c2)C1` (stereo not shown), -69.6%. In the case of `COc1ccccc1NC(=O)Nc1nc(CC(=O)Nc2cc(F)ccc2F)cs1` it was -2.13%. In the case of `COc1ccc(NC(=O)[C@H](NC(=O)[C@@H]2Cc3ccccc3CN2)c2ccccc2)cc1` it was -50.3%; in that of `COc1ccc(C(=S)N2CCN(C)CC2)cc1`, -22.8%; in that of `C[C@H]1CCC(=O)N(CCSc2ccc(Br)cc2)CC1`, -23.8%. With `Cc1cccc(CN2C(=O)[C@H]3Cc4c([nH]c5ccccc45)C(C)(C)N3C2=O)c1`, the “hERG current change (%, negative = inhibition) at 10uM” value came to -1.56%. In the case of `Cc1occc1C(=O)N1CCN(c2ccc(Cl)cc2)CC1` it was -4.41%; in that of `Cc1nc2scc(C)n2c(=O)c1S(=O)(=O)NCCc1ccc(Cl)cc1`, 7.69%. The value for `C=CCn1c(SCc2cc(=O)n3ccsc3n2)nc2scc(C3CC3)c2c1=O` was -9.75%. Consider `CCCC(O)(CCN1CCOCC1)c1ccc(Br)cc1.Cl` (stereo not shown), for which the “hERG current change (%, negative = inhibition) at 10uM” value is reported as -20.7%. The value for `O=C(Nc1ccccc1)NC1CCN(Cc2ccccc2)CC1` was -39.4%; that for `O=c1[nH]c(=O)n(Cc2ccco2)c(O)c1C=NCc1ccco1` was 3.46%. In the case of `CCCCNc1ncnc2sc3c(c12)CCN(CCC)C3` it was -76%; in that of `Cc1cnc(C(=O)OCC(=O)NC2CCCC(C)C2C)cn1` (stereo not shown), 6.02%. `O=[N+]([O-])c1ccccc1S(=O)(=O)Oc1ccc(C(=S)N2CCOCC2)cc1`: the “hERG current change (%, negative = inhibition) at 10uM” value is -75%. The value for `CCC1(CC)NC(=O)N(CC(=O)OCC(=O)c2ccccc2OC)C1=O` was 0.647%.

`S=C(NC1CC1)N1CCN(c2ccc(Cl)cc2)CC1`: the “hERG current change (%, negative = inhibition) at 10uM” value was 1.76%. The value for `CCn1c(CCNC(=O)c2ccccc2Cl)n[nH]c1=S` was 12%; that for `CCc1ccccc1NC(=O)CN1CCN(C(=O)CN2C(=O)NC3(CCCC3)C2=O)CC1` was 7.54%.

Regarding `Clc1ccc(-c2nnc(NCc3ccccc3)c3ccccc23)cc1`, the “hERG current change (%, negative = inhibition) at 10uM” value was -13.3%.

In the case of `Cl.Nc1ccc(N2CCN(CCCCN3C(=O)C4CCCN4C3=O)CC2)cc1.O` (stereo not shown), the “hERG current change (%, negative = inhibition) at 10uM” value is listed as -9.33%.

Consider `O=S(=O)(c1ccc(O)cc1)c1ccc(O)cc1`, for which the “hERG current change (%, negative = inhibition) at 10uM” value was 16.9%. The value for `COC(=O)c1cc(S(=O)(=O)NCC2CCN(Cc3cccc(Cl)c3)CC2)c[nH]1` was -41.9%. In the case of `CCOc1cc(/C=N\NC(=O)CC(=O)NCCc2ccccc2)ccc1O` it was 1.94%; in that of `CCCCN(C)CCNC(=O)c1cc(-c2cccnc2)nc2ccc(S(=O)(=O)N3CCC(C)CC3)cc12`, -35.5%.

`Clc1ccc(-c2nc(NCCN3CCOCC3)c3ccccc3n2)cc1`: the “hERG current change (%, negative = inhibition) at 10uM” value was -15.6%. The value for `Cc1cccc(NC(=O)CSCC(=O)N(C)CC(=O)Nc2cccc(F)c2)c1` was -3.01%. The value for `CC(C)c1nnc(NC(=O)c2cc3ccccc3o2)s1` was 11.1%.

Take `O=C(Cc1ccccc1)NCc1ccc(-n2cccc2)cc1`: the “hERG current change (%, negative = inhibition) at 10uM” value was 29.3%. The value for `O=C(NCc1ccc2c(c1)OCO2)c1ccccc1Cl` was -2.6%; that for `O=C(Cn1cc(C(=O)C2CC2)c2ccccc21)Nc1ccc(F)cc1` was -20.5%; that for `CC(=O)Nc1sc2c(c1C#N)CCC(C)C2` (stereo not shown) was -3.48%. In the case of `COc1ccc(CCn2c(C(C)C)nc3oc4ccccc4c(=O)c3c2=O)cc1` it was -75.3%; in that of `Cc1ccc(-n2c(C)c3c(C)nnc(C)c3c2C)cc1C`, -34%; in that of `CC1=Nn2c(nnc2-c2ccco2)SC1`, -3.87%.

In the case of `CC1(C)Cc2nc3sc(C(=O)O)c(N)c3cc2CS1`, the “hERG current change (%, negative = inhibition) at 10uM” value is 29.4%.

For the compound `Cc1ccc2[nH]c(=O)c(CN(Cc3cccs3)C(=S)NCC3CCCO3)cc2c1` (stereo not shown), the “hERG current change (%, negative = inhibition) at 10uM” value is recorded as 8.11%. In the case of `CCOc1ccc(OCc2cccc(C(=O)Nc3ccc(CN4CCCCC4)cc3)c2)cc1` it was -63.2%; in that of `CCOc1ccccc1NC(=O)NC1(C(=O)NCC2CCCO2)CCCCC1` (stereo not shown), 15%; in that of `Cc1ccc(Cl)cc1NC(=O)COC(=O)C1CCCCC1`, 7.48%. The value for `COc1cc(C(=O)NC2CC3CCCC(C2)N3Cc2ccccc2)cc(OC)c1OC` (stereo not shown) was 8.89%; that for `CCCCn1c(=O)[nH]c(=O)c2c1nc(-c1ccc(OCC)cc1)n2CC` was 1.27%.

On to `Cc1cc(Cl)ccc1OCCCC(=O)NC1CCN(C)CC1`, for which the “hERG current change (%, negative = inhibition) at 10uM” value is on record as -51.2%. The value for `N#Cc1ccc(S(=O)(=O)N2CCN(Cc3cccs3)CC2)cc1` was -61.2%. The value for `C=CCN(CC=C)CCCOc1ccc(C)cc1OC.O=C(O)C(=O)O` was -45.1%.

Take `CC1C/C(=C/c2ccncc2)C(=O)/C(=C/c2ccncc2)C1` (stereo not shown): the “hERG current change (%, negative = inhibition) at 10uM” value is reported as -41.9%. The value for `C/C(=N\NC(=S)NCc1ccccc1)c1ccc2ccccc2c1` was 15.9%; that for `CCOC(=O)c1ccc(COC(=O)CNC(=O)CNC(=O)Cc2ccccc2)cc1` was -57.2%; that for `COc1ccc(/C=C(\NC(=O)c2ccc(OC)c(OC)c2)C(=O)N2CCN(C)CC2)cc1` was -19.4%. The value for `CCN(CC1CCCO1)C(=O)c1cc(COc2ccccc2SC)on1` (stereo not shown) was -85.6%. For `Cn1ccs/c1=N\C(=O)Nc1cccc(Cl)c1`, the “hERG current change (%, negative = inhibition) at 10uM” value is given as 0.433%. In the case of `CCOc1ccc(S(=O)(=O)NCCC(=O)N2CCN(Cc3ccccc3)CC2)cc1` it was -54.2%.

Consider `Cc1cccc(N2C(=O)CC(N(O)c3ccccc3)C2=O)c1` (stereo not shown), for which the “hERG current change (%, negative = inhibition) at 10uM” value is given as 9.2%.

In the case of `COc1ccc(NC(=O)CSc2nc3ccccc3c(=O)n2CCC(=O)N2CCCCC2)cc1`, the “hERG current change (%, negative = inhibition) at 10uM” value is given as -69.2%. In the case of `CC(/C=N/Nc1nncc(=O)[nH]1)=C\c1ccccc1`, the “hERG current change (%, negative = inhibition) at 10uM” value came out at 3.08%. The value for `O=C(c1ccc(CNS(=O)(=O)c2ccccc2)cc1)N1CCC2(CC1)OCCO2` was -4.16%; that for `O=c1[nH]c(=S)n(CCC2=CCCCC2)c(O)c1C=NC1CCN(Cc2ccccc2)CC1` was -55%; that for `CCC(=O)Nc1cc2nn(-c3ccc(OC)cc3)nc2cc1C` was 0.0727%. In the case of `CCc1ccc(C(=O)NNC(=O)c2ccc3c(=O)n4c(nc3c2)CCC4)cc1`, the “hERG current change (%, negative = inhibition) at 10uM” value was 5.5%. As to `CCCn1c(N2CCN(CC(=O)Nc3ccc4c(c3)OCCO4)CC2)nc2ccccc21.Cl`, the “hERG current change (%, negative = inhibition) at 10uM” value is given as -60.4%.

Regarding `CCOc1cc(N2CCOCC2)c(OCC)cc1NC(=O)CN1C(=O)NC2(CCc3ccccc32)C1=O` (stereo not shown), the “hERG current change (%, negative = inhibition) at 10uM” value came to -44.5%. In the case of `CCOC(=O)N1CCN(C(=O)c2cnn3c(C(F)F)cc(-c4ccc(C)cc4)nc23)CC1`, the “hERG current change (%, negative = inhibition) at 10uM” value is -0.653%. `CCOC(=O)C1(Cc2ccccc2C(F)(F)F)CCN(CC(O)CO)CC1` (stereo not shown): the “hERG current change (%, negative = inhibition) at 10uM” value was -3.71%. In the case of `CC(=O)N1CCC(=NNc2ncc(C(F)(F)F)cc2Cl)CC1`, the “hERG current change (%, negative = inhibition) at 10uM” value is 2.73%. In the case of `COc1ccc(N(C(C)C(=O)NCCSCc2cccc(Cl)c2)S(C)(=O)=O)cc1` (stereo not shown) it was -13.3%. In the case of `O=C(CCn1nc(-c2ccccc2)ccc1=O)N1CCN(c2ccccn2)CC1` it was -53.1%; in that of `Cc1nc(N)nc(COc2ccccc2)n1`, 16.6%. `NNC(=O)c1cccc(S(=O)(=O)Nc2cccc(C(F)(F)F)c2)c1`: the “hERG current change (%, negative = inhibition) at 10uM” value was determined as 1.4%.

With `CC(C)(C)c1ccc(/C=N/Nc2nncn2N)cc1`, the “hERG current change (%, negative = inhibition) at 10uM” value is listed as -21.5%. Regarding `COc1ccc(C(CC(=O)N2CCCC(C)C2)c2c(OC)cc(OC)c3c(-c4ccccc4)cc(=O)oc23)cc1` (stereo not shown), the “hERG current change (%, negative = inhibition) at 10uM” value is listed as 8.57%. In the case of `CN(C)CCCn1c(N)c(S(=O)(=O)c2ccccc2)c2nc3ccccc3nc21`, the “hERG current change (%, negative = inhibition) at 10uM” value is recorded as -51.1%. In the case of `O=C(CCl)NNc1nc(-c2ccccc2)c2cc(Cl)ccc2n1` it was 1.46%; in that of `Cc1ccccc1C(=O)NC1CCN(CC(=O)Nc2ccc3c(c2)OCCO3)CC1`, 2.93%; in that of `O=C(N/N=C/c1ccc[nH]1)c1ccccc1[N+](=O)[O-]`, 19.9%.
